# Compounds without any hit were thinned out: in the full panel of roughly 83,000, 20% have a hit.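 Single-concentration screen, 48 h exposure, 96-well plates. Endpoint: percent growth. Below 10 = active.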 Calls of active or inactive are those of the source.
# Test system: MDA-MB-468 breast
# Test: NCI-60 one-dose screen, 48 h (100 = growth as untreated, 0 = no growth, -100 = all killed)
# Settings: 10 µM unless noted
row,SMILES,growth
1,NC(=O)c1c(NC(=O)c2cccs2)sc2c1CCC(=O)C2,65.2% (inactive)
2,O=C(O)c1ccc2c(c1)C(=O)c1ccccc1C2=O,-2.97% (active)
3,Nc1c(C(=O)Nc2ccncc2)sc2nc3c(cc12)C(O)CCC3 (stereo unspecified),88.5% (inactive)
4,c1cc2nc(-c3cn[nH]c3)c3c(c2cc1-c1cn[nH]c1)C1CCC3C1 (stereo unspecified),78.9% (inactive)
5,O=C(N=Nc1c(Cl)c(O)c2ccccc2c1O)C(=O)Nc1cccc(C(F)(F)F)c1,80.8% (inactive)
6,COc1ccccc1NS(=O)(=O)c1cccc(C(=O)Nc2ccc(Br)cc2)c1,3.03% (active)
7,Oc1ccc(Cl)cc1-c1cc(-c2ccc(Cl)cc2)n[nH]1,8.55% (active)
8,CCOC(=O)c1c(C)nc2c(c1N)/C(=C/c1ccc(OC)cc1)C(=O)N2Cc1ccc(F)cc1,-16.4% (active)
9,Clc1ccc(COc2ccc(Nc3ncnc4onc(-c5ccccc5)c34)cc2)cc1,78.5% (inactive)
10,Clc1ccc(Oc2ccc(Nc3ncnc4onc(-c5ccccc5)c34)cc2)c(Cl)c1,95.1% (inactive)
11,COc1cc(NCCCN(CC(C)C)C2CCCC2)c2ncccc2c1,15.7% (inactive)
12,Nc1nc(N)c2c(ccc3nccc32)[nH]1,34.9% (inactive)
13,NC(CSSCC(N)C(=O)O)C(=O)O (stereo unspecified),-17% (active)
14,Cc1cc(N/N=C/c2nc(-c3ccccc3)oc2C)c2cc(Br)ccc2n1,35.7% (inactive)
15,c1ccc(-c2n(Cc3ccc4ccccc4n3)cc[n+]2Cc2ccc3ccccc3c2)cc1,-33.5% (active)
16,N#Cc1c(NC(=O)NCc2ccccc2)sc2c1CCCC2,-33.5% (active)

# — PubChem BioAssay (NCI)
